Among the data in PubChem BioAssay AID2810 (NMMLSC, 2010) are double positive events and percent response (vesicle binding) values, retold here.

Hit rate of the full screen: of about 1,200 compounds, about 65 (5%) were called active.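 The calls were made as follows: active = at either tested dose, response and 90th-percentile vesicle-stain brightness of CD8 cells under set limits and under 9% cells vesicle-bound; inactive = the rest.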 For the sample, actives were picked, then their nearest neighbours and some compounds at random.

A short description of this experiment: modulators of CD8 T cell-vesicle binding, confirmation, cherry-picked primary hits, two concentrations (AID 2810).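 As to all read-outs here: lower values mean blocking of vesicle binding.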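 As to percent response (vesicle binding): ratio of mean FL2 vesicle stain of CD8+ cells to that row's control.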 The conditions noted are these: 2C CD8+ T cell-vesicle binding, flow cytometry; for double positive events: CD8+/vesicle+ events. In general terms: In flow cytometry, cells or beads pass a laser one at a time.
Where [1] appears, read: at 15.4 µM, stronger effect = lower value.

As to `CC(=O)c1ccc(Nc2cc(C)nc3nc(C)nn23)cc1`, the double positive events was 10.4% (at 7.7 µM) and 19.9% under setting [1]. Further, the percent response (vesicle binding) reads like this: under setting [1], 90.9% (inactive); (response, at 7.7 µM) 189%.

As to `O=C1CCCc2sccc2N1`, the double positive events by setting is: (at 7.7 µM) 17.6%; under setting [1], 1.1%. Also, the percent response (vesicle binding) is 33.4% (active) under setting [1] and 308% (response, at 7.7 µM).

With `CCOc1ccc(/C(O)=C2/C(=O)C(=O)N(CCN(CC)CC)C2c2cccs2)cc1` (stereo unspecified), the double positive events is, setting by setting: (at 7.7 µM) 17.2%; under setting [1], 26.6%. The percent response (vesicle binding) is 300% (inactive) under setting [1] and 187% (response, at 7.7 µM).

`O=C(N/N=C/c1c(O)n(Cc2ccco2)c(=O)[nH]c1=O)c1ccccc1` showed a double positive events (at 7.7 µM) of 36.4% and a double positive events under setting [1] of 21.6%. In addition, the percent response (vesicle binding) reads like this: under setting [1], 275% (inactive); (response, at 7.7 µM) 418%.

In the case of `Cc1ccc(NC(=O)C2CCCO2)cc1[N+](=O)[O-]` (stereo unspecified), the double positive events by setting is: (at 7.7 µM) 25.5%; under setting [1], 9.4%. Further, the percent response (vesicle binding) runs as follows: under setting [1], 161% (inactive); (response, at 7.7 µM) 161%.

For the molecule `CCOC(=O)C1CCN(C(=O)c2ccc(NC(=O)C3CCCO3)cc2)CC1` (stereo unspecified), the double positive events (at 7.7 µM) amounted to 27.3% and the double positive events under setting [1] amounted to 1.9%. Also, the percent response (vesicle binding) under setting [1] is 21.8% (active).

`O=C(Nc1nc2ccccc2n1CCN1CCOCC1)c1ccc(Cn2cc([N+](=O)[O-])cn2)o1`: the double positive events (at 7.7 µM) worked out at 23.6% and the double positive events under setting [1] was 23.8%. Moreover, the percent response (vesicle binding) under setting [1] is 145% (inactive) and the percent response (vesicle binding) (response, at 7.7 µM) was found to be 260%.

As to `CCOc1ccc(CCNC(=O)CCc2nnc3ccc(N4CCCC4)nn23)cc1OCC`, the double positive events was 6.3% (at 7.7 µM) and 20% under setting [1]. The percent response (vesicle binding) under setting [1] is 239% (inactive) and the percent response (vesicle binding) (response, at 7.7 µM) worked out at 150%.

Turning to `Cc1noc(C)c1C(=O)OC(C)C(=O)N1CCc2ccccc21` (stereo unspecified), the double positive events is, setting by setting: (at 7.7 µM) 28.5%; under setting [1], 4.4%. Further, the percent response (vesicle binding) reads like this: under setting [1], 134% (inactive); (response, at 7.7 µM) 293%.

For the molecule `COc1ccc([C@H]2CC(=O)C=C(c3cccc(Cl)c3)C2)cc1`, the double positive events by setting is: (at 7.7 µM) 37.2%; under setting [1], 4.7%. Besides, the percent response (vesicle binding) by setting is: under setting [1], 129% (inactive); (response, at 7.7 µM) 315%.

On to `CC(/C=C/c1ccc(C)o1)=C\C(=O)O`, for which the double positive events is, setting by setting: (at 7.7 µM) 19.1%; under setting [1], 19.8%. For the same molecule, the percent response (vesicle binding) by setting is: under setting [1], 196% (inactive); (response, at 7.7 µM) 227%.

In the case of `CCCc1cc(=O)[nH]c(SCC(=O)N2c3ccccc3CC2C)n1` (stereo unspecified), the double positive events worked out at 26.4% (at 7.7 µM) and 4.8% under setting [1]. In addition, the percent response (vesicle binding) reads like this: under setting [1], 139% (inactive); (response, at 7.7 µM) 285%.

For the molecule `CN(C)S(=O)(=O)c1cccc(-n2sc3ccccc3c2=O)c1`, the double positive events is, setting by setting: (at 7.7 µM) 4.4%; under setting [1], 2.1%. Further, the percent response (vesicle binding) under setting [1] was 52.8% (active) and the percent response (vesicle binding) (response, at 7.7 µM) turned out to be 173%.

Consider `COc1ccc([N+](=O)[O-])cc1NC(=O)C(C)Sc1nc(-c2ccccc2)cs1` (stereo unspecified), for which the double positive events is, setting by setting: (at 7.7 µM) 11.7%; under setting [1], 22.6%. The percent response (vesicle binding) is 114% (inactive) under setting [1] and 121% (response, at 7.7 µM).

In the case of `OC[C@H]1O[C@@H](Oc2ccc3cc(Br)ccc3c2)[C@H](O)[C@@H](O)[C@H]1O`, the double positive events runs as follows: (at 7.7 µM) 14.4%; under setting [1], 27.5%. Besides, the percent response (vesicle binding) was 389% (inactive) under setting [1] and 493% (response, at 7.7 µM).

For the molecule `COc1ccc(NC(=O)C2CCC(C(C)(C)C)CC2)cc1S(=O)(=O)N1CCCCC1` (stereo unspecified), the double positive events by setting is: (at 7.7 µM) 17.3%; under setting [1], 13.7%. Further, the percent response (vesicle binding) under setting [1] is 203% (inactive) and the percent response (vesicle binding) (response, at 7.7 µM) was determined as 135%.

`COC(=O)c1ccc(OC(=O)CS(=O)c2ccccc2[N+](=O)[O-])cc1` (stereo unspecified): the double positive events runs as follows: (at 7.7 µM) 15%; under setting [1], 3.4%. In addition, the percent response (vesicle binding) under setting [1] is 143% (inactive) and the percent response (vesicle binding) (response, at 7.7 µM) was 395%.

As for `Nc1nc(SCCO)[nH]c(=O)c1NC(=O)c1ccc(Br)o1`, the double positive events reads like this: (at 7.7 µM) 11.9%; under setting [1], 25.8%. Also, the percent response (vesicle binding) was 393% (inactive) under setting [1] and 383% (response, at 7.7 µM).
